Laboratory results reported in PubChem BioAssay (NCATS).
Several values for one entry are separate records, joined by “and”; a condition that tells them apart may be missing. Equal entries are not always repeated. Inconclusive results are not listed. Activity calls are given as the source filed them. Unless noted, calls follow the shape of the dose curve; as a rule, active = well fitted curve in the direction sought with a large enough effect; inconclusive = small, poorly fitted or top-dose-only effect, or another doubt; inactive = no such curve, though single readings can be large; an effect the other way counts as inactive or inconclusive.

Legend:
[1] = Cell Viability - HUV-EC-C (AID 542);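 also: cells exposed to compound for 40 hours; nearly all actives have a fitted effect of over 35% in size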; also: potency is read from the fitted curve at half-maximal effect
Procedure, shortened: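 Decrease in cellular ATP, quantified by luciferase luminescence, reflects toxicity in normal human vascular endothelial HUV-EC-C cells given compound for 40 hr in complete culture medium. Values are AC50s from concentration-response curves.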

[2] = Cell Viability - Renal Proximal Tubule (AID 545);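 also: cells exposed to compound for 40 hours; 0% = DMSO only and -100% = 100 µM tamoxifen; nearly all actives have a fitted effect of over 40% in size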
Procedure, shortened: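 Cytotoxicity is scored as a concentration-dependent drop in cellular ATP in primary rat renal proximal tubule cells exposed for 40 hr. AC50 derives from Hill modelling.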

[3] = Cell Viability - LYMP2-005 (AID 967);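 also: series mostly up to about 92 µM; plate controls were DMSO only for no effect and 92 µM tetraoctylammonium bromide control for full effect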
Procedure, shortened: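 qHTS viability screen in LYMP2-005 cells: 24 h at 37 C with compound, ATP luminescence via CellTiter-Glo, AC50 from Hill curves.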

[4] = Cell Viability - LYMP2-011 (AID 969);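 also: 0% = DMSO only and full inhibition = 92 µM tetraoctylammonium bromide; nearly all actives have a fitted effect of over 60% in size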
Procedure, shortened: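 Acute toxicity is scored as a concentration-dependent drop in intracellular ATP of a human lymphoblastoid line after 24 hr treatment. Values are AC50s modeled with the Hill equation.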

[5] = Cell Viability - LYMP2-013 (AID 970);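 also: series mostly up to about 92 µM; 0% = DMSO only and full inhibition = tetraoctylammonium bromide control; nearly all actives have a fitted effect of over 55% in size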
Procedure, shortened: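 Acute toxicity was measured in human lymphoblastoid cells (2500/well) exposed to compound titrations for 24 hr, with ATP luminescence (CellTiter-Glo) as read-out and AC50 fitted by Hill equation.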

[6] = Cell Viability - LYMP2-015 (AID 971); also: nearly all actives have a fitted effect of over 55% in size; also: potency is read from the fitted curve at half-maximal effect
Procedure, shortened: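 Acute toxicity was scored as a concentration-dependent drop in intracellular ATP in lymphoblastoid cells after 24 hr compound exposure in complete medium. Detection used CellTiter-Glo luciferase luminescence.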

[7] = Cell Viability - LYMP2-021 (AID 974);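 also: compound exposure lasts 24 hours at 37 °C; nearly all actives have a fitted effect of over 55% in size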; also: potency is read from the fitted curve at half-maximal effect
Procedure, shortened: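 Concentration-response cytotoxicity in a human lymphoblastoid line: 24 hr treatment at 37 C in complete culture medium, tetraoctylammonium bromide as positive control, luminescent ATP quantitation as viability measure.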

[8] = Cell Viability - LYMP2-023 (AID 975);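 also: cellular ATP measured by luciferase luminescence as viability proxy; series mostly up to about 92 µM; cells exposed to compound for 24 hours at 37 °C; plate controls were DMSO only for no effect and 92 µM tetraoctylammonium bromide control for full effect; nearly all actives have a fitted effect of over 55% in size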
Procedure, shortened: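 Concentration-dependent drop in intracellular ATP measures acute cytotoxicity in a human lymphoblastoid line treated for 24 hours in complete culture medium. AC50 values are taken from Hill-equation fits of qHTS data.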

[9] = Cell Viability - LYMP2-002 (AID 977);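 also: series mostly up to about 92 µM; compound exposure lasted 24 h at 37 °C; plate controls were DMSO only for no effect and 92 µM tetraoctylammonium bromide for full effect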
Procedure, shortened: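 Cytotoxicity is scored as concentration-dependent loss of cellular ATP in a human lymphoblastoid line after 24 hr compound treatment at 37 C. AC50 is obtained by modelling concentration-response data with the Hill equation.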

[10] = Cell Viability - LYMP2-010 (AID 981); also: potency is read from the fitted curve at half-maximal effect
Procedure, shortened: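 Acute toxicity is scored as a concentration-dependent loss of cellular ATP in human lymphoblastoid cells after 24 hr compound exposure in complete medium. Tetraoctylammonium bromide is the positive control.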

[11] = Cell Viability - LYMP2-020 (AID 986)
Procedure, shortened: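 Acute cytotoxicity in a human lymphoblastoid line is scored as a concentration-dependent fall in cellular ATP after 24 hr at 37 C in complete medium. The positive control is tetraoctylammonium bromide, and potency is given as Hill-fit AC50.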

[12] = Cell Viability - LYMP1-002 - Assay at 24 hr (AID 993); also: % is scaled to controls: 0 for no effect and ±100 for the full control effect
Procedure, shortened: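 qHTS, LYMP1-002 lymphoblastoid, 24 h cpd, 37 C, CellTiter-Glo ATP luminescence; AC50 via Hill eq.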

[13] = target: Peroxisome proliferator-activated receptor delta (Homo sapiens) (UniProt Q03181); assay: qHTS assay for small molecule agonists of peroxisome proliferator-activated receptor delta signaling (AID 588534; calls by dose curve;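 also: 0% = DMSO basal wells and 100% = positive control agonist at 10 µM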)
Peroxisome proliferator-activated receptor delta (Homo sapiens), sequence (Q03181 whole entry, looked up): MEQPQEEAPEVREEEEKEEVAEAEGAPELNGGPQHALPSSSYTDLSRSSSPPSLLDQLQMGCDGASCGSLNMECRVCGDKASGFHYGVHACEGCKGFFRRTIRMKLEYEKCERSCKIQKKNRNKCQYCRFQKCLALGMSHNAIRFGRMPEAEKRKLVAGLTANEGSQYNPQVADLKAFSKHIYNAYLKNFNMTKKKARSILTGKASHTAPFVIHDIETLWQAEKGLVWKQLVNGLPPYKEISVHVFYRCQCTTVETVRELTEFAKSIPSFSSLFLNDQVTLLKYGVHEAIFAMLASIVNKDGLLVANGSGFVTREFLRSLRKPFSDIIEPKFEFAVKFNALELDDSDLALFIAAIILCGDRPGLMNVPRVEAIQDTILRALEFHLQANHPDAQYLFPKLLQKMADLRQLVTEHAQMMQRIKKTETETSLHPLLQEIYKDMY
Procedure, shortened: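 Reporter cells were plated and held 5 hrs at 37 C before compounds were added. After 18 hrs at 37 C, CCF4 dye was loaded for 2 hrs at RT and fluorescence measured.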

[14] = qHTS assay for small molecule antagonists of the retinoid-related orphan receptor gamma (ROR-gamma) signaling pathway - cell viability counter screen (AID 720652; active = well fitted curve in the direction sought with a large enough effect in the repeat runs; an effect the other way counts as inactive or inconclusive;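 also: CHO reporter cells with doxycycline-induced ROR-gamma expression; series mostly up to about 92 µM; compound exposure lasted 16 hr before ATP read; % is scaled to controls: 0 for no effect and ±100 for the full control effect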)
Procedure, shortened: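 Cytotoxicity is quantified via intracellular ATP (CellTiter-Glo luminescence) in doxycycline-induced CHO ROR response element-luciferase reporter cells treated with compound for 16 hr at 37 C, 5% CO2.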

[15] = target: Nuclear receptor subfamily 1 group I member 2 (Rattus norvegicus) (UniProt Q9R1A7); assay: qHTS assay for small molecule activators of the rat pregnane X receptor (rPXR) signaling pathway (AID 651751; call rule not given here; also: 0% is about no effect); settings: rPXR reporter cells, luciferase (One-Glo), 24 h
Nuclear receptor subfamily 1 group I member 2 (Rattus norvegicus), sequence (Q9R1A7 whole entry, looked up): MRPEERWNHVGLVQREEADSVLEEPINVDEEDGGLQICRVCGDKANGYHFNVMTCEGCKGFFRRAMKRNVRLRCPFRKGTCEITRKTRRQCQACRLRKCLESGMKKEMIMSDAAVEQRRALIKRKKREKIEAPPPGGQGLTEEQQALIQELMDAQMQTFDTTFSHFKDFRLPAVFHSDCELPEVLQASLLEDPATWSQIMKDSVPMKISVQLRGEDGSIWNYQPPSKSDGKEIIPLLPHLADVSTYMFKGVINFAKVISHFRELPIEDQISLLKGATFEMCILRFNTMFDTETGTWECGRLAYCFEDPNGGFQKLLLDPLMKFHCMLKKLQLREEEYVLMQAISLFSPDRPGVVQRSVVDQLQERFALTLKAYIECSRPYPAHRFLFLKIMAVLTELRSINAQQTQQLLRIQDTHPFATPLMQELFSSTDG

[16] = qHTS assay for small molecule activators of the nuclear factor-kappa B (NF-kB) signaling pathway (AID 651749; active = well fitted activation curve with a large enough effect in the signal ratio; the % refers to the signal ratio; also: series mostly up to about 77 µM; % of control where 0% means no effect); settings: NF-kB-bla ME-180 cells, beta-lactamase FRET ratio, 16 h; hits give high values
Procedure, shortened: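 Stably transfected ME-180 line; NF-kB response element upstream of beta-lactamase. Treatment: compound or DMSO, 16 hr. Detection: fluorescent FRET substrate.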

[17] = qHTS assay for small molecule activators of the human pregnane X receptor (PXR) signaling pathway (AID 720659; call rule not given here; also: 0% is about no effect)
[18] = target: Retinoic acid receptor RXR-alpha (Homo sapiens) (UniProt P19793); assay: qHTS assay for small molecule antagonists of retinoid X receptor alpha signaling (AID 588546; active = well fitted inhibition curve with a large enough effect in the signal ratio, with a control signal flat, not every such curve was filed as active; the % refers to the signal ratio;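 also: cells stimulated with 9-cis-retinoic acid as agonist; % is scaled to controls: 0 for no effect and ±100 for the full control effect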); settings: HEK293T RXRa-UAS-bla, beta-lactamase ratio, antagonist mode
Retinoic acid receptor RXR-alpha (Homo sapiens), sequence (P19793 whole entry, looked up): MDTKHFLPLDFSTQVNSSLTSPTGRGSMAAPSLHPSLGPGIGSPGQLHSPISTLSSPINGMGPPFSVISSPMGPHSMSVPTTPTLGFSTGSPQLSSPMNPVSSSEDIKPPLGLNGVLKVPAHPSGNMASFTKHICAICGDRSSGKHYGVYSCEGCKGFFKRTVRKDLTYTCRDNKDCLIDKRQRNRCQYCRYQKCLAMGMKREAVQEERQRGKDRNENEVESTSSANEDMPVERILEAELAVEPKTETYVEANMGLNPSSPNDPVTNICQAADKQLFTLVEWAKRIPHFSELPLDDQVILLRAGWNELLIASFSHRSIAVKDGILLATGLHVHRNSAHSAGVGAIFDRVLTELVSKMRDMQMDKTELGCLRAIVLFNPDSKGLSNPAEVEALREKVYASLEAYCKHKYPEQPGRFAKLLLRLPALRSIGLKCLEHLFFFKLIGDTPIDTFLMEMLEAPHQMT
Procedure, shortened: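 Beta-lactamase reporter inhibition, read as CCF4 fluorescence ratio (ex 405, em 460/530 nm) after 2 h at RT. HEK293T UAS-bla cells, 2500/well, were stimulated with 9-cis-RA at 500 or 100 nM final alongside test compound for 18 h at 37 C.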

[19] = Cell Viability - SK-N-SH (AID 435; calls by dose curve;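 also: potency is read from the fitted curve at half-maximal effect; compound exposure lasted 40 h at 37 °C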); settings: SK-N-SH neuroblastoma cell viability qHTS
Procedure, shortened: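 Cells seeded at 1500 per well and incubated 5 hr at 37 °C. Compound added, then 40 hr at 37 °C. CellTiter-Glo added, 20 min at room temperature, luminescence read.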

[20] = qHTS assay for small molecule agonists of the antioxidant response element (ARE) signaling pathway (AID 651741; active = well fitted activation curve with a large enough effect in the signal ratio; the % refers to the signal ratio; also: potency is read from the fitted curve at half-maximal effect; as to activation: % of control where 0% means no effect)
Procedure, shortened: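 Seeding 2,000 ARE-bla HepG2 cells per well preceded a 5 h incubation at 37 C/5% CO2 and a 16 h compound exposure at 37 C. Beta-lactamase reporter activity was then quantified by fluorescence after 2 h with LiveBLAzer B/G FRET substrate.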

COP(=S)(OC)SCn1nnc2ccccc2c1=O
inactive: Potency [1] | outcome [2] | Potency [3] | Potency [4] | Potency [5] | Potency [6] | Potency [7] | Potency [8] | Potency [9] | Potency [10] | Potency [11] | Potency [12] | outcome [13] | Potency [14] | max response [15] 0.903% and 4.17%

C/C=C/C=O
inactive: Potency [1] | outcome [2] | Potency [4] | Potency [5] | Potency [6] | Potency [7] | Potency [8] | Potency [9] | Potency [11] | activation [16] 0.438% | Potency [14] | max response [15] 18.2% | outcome [17]

CC(C)(COCC1CO1)COCC1CO1 (centres undefined)
inactive: outcome [2] | Potency [3] | Potency [4] | Potency [5] | Potency [6] | Potency [7] | Potency [8] | Potency [9] | Potency [10] | Potency [11] | Potency [12] | outcome [13] | max response [18] 6.95% | activation [16] 0.814% | Potency [14] | max response [15] 1.93% | outcome [17]

c1ccc(N=NNc2ccccc2)cc1
inactive: Potency [19] > 92 µM | Potency [1] | outcome [2] | Potency [3] | Potency [4] | Potency [5] | Potency [7] | Potency [9] | Potency [10] | Potency [11] | Potency [12] | outcome [13] | max response [18] -17.2% | Potency [14]
active: Potency [20] 26.6 µM and 9.69 µM

C(CCOCC1CO1)COCC1CO1 (centres undefined)
active: Potency [20] 66.8 µM
inactive: Potency [19] 27.7 µM | Potency [1] | outcome [2] | Potency [3] | Potency [4] | Potency [5] | Potency [6] | Potency [7] | Potency [8] | Potency [11] | Potency [12] | outcome [13] | max response [18] 15.6% | activation [16] 0.765% | Potency [14] | max response [15] 2.78% | outcome [17]

CCCC[N+](=O)[O-]
inactive: Potency [19] > 92 µM | Potency [1] | outcome [2] | Potency [3] | Potency [4] | Potency [6] | Potency [7] | Potency [8] | Potency [10] | max response [18] -6.25% | Potency [20] | activation [16] -0.304% | Potency [14] | max response [15] 1.76% | outcome [17]

Nc1cc(Cl)ccc1O
active: Potency [20] 10.6 µM
inactive: Potency [19] > 92 µM | outcome [2] | Potency [4] | Potency [5] | Potency [7] | Potency [8] | Potency [11] | Potency [12] | outcome [13] | max response [18] -9.48% | activation [16] -0.288%

CCCCC(CC)COC(=O)c1ccc(C(=O)OCC(CC)CCCC)c(C(=O)OCC(CC)CCCC)c1 (centres undefined)
inactive: Potency [1] | outcome [2] | Potency [3] | Potency [4] | Potency [5] | Potency [8] | Potency [9] | Potency [11] | outcome [13] | max response [18] 5.41% | Potency [20] | activation [16] 1.1% | Potency [14] | max response [15] 0.711% | outcome [17]

N#CC(Cl)(Cl)Cl
inactive: Potency [19] > 92 µM | Potency [1] | outcome [2] | Potency [3] | Potency [4] | Potency [5] | Potency [7] | Potency [8] | Potency [9] | Potency [10] | Potency [11] | Potency [12] | outcome [13] | max response [18] 11.1% | Potency [20] | activation [16] -0.633% | Potency [14] | max response [15] 3.31% | outcome [17]

CN(C)c1ccc(N)cc1
active: Potency [1] 31.6 µM | Potency [6] 50.1 µM | Potency [7] 63.1 µM | Potency [10] 50.1 µM | Potency [20] 33.5 µM
inactive: outcome [13]

O=[N+]([O-])c1cccc2c([N+](=O)[O-])cccc12
active: Potency [20] 4.73 µM
inactive: Potency [1] | Potency [3] | Potency [9] | Potency [11] | outcome [13] | max response [18] 7.28% | activation [16] 0.0339% | Potency [14] | max response [15] -2.66% | outcome [17]

O=[N+]([O-])c1cc(Cl)c(Cl)c(Cl)c1
inactive: Potency [19] > 92 µM | Potency [1] | Potency [3] | Potency [4] | Potency [5] | Potency [6] | Potency [7] | Potency [8] | Potency [9] | Potency [10] | Potency [11] | outcome [13] | max response [18] -5.05% | activation [16] -1.89% | Potency [14] | max response [15] -3.17% | outcome [17]
